# ChEMBL document CHEMBL3988442, “University of Dundee, Small-Polar-MMV Screening Library” (2021)
# Screen size: about 48,000 compounds; about 13,000 (27%) showed an effect of 50% or more. Some of the results follow.
# Tested on: Wolbachia pipientis
# Test: Anti-Wolbachia Cell-Based Screen
# Type: functional
# Design: scale not given: in the data most compounds retested in dose-response had high values
# Settings: 5 µM
row,SMILES,Percent Effect
1,CCS(=O)(=O)N1CCC2(CN(C(=O)c3cscn3)C2)C1,7.529%
2,O=C1CC[C@@H](C(=O)N2CCc3[nH]nc(COc4cccc(Cl)c4)c3C2)N1,3.497%
3,N[C@@H]1CC[C@H](C(=O)NCCc2nc(-c3ccccc3)cs2)C1,11.72%
4,O=C(NCc1csc(Br)c1)c1ccc(=O)[nH]n1,9.228%
5,c1ccn2c(SCC3CN=C(N4CCOCC4)S3)ncc2c1 (stereo unspecified),6.715%
6,NC(=O)c1cc(-c2cccc(C(=O)O)c2)cs1,7.533%
7,CCOC(=O)C1CN(S(=O)(=O)C2CC2)Cc2ncn(CC)c21 (stereo unspecified),-2.058%
8,O=C(CCNC(=O)c1ccoc1)Nc1cc(F)ccc1F,-1.29%
9,COc1ccc(C2(NCc3noc(C4CC4)n3)CCOCC2)cc1,-5.013%
10,O=c1[nH]c(-c2ccncc2)ncc1-c1ccnc(NC2CCCCC2)n1,85.21%
11,COCc1cc(C[C@@H]2CC[C@H](O)[C@@H](CN(CC(C)C)CC(C)C)O2)no1,-3.447%
12,CCOC(=O)CC1CCCCN1C(=O)c1cc(C)on1 (stereo unspecified),7.011%
13,CCCS(=O)(=O)CCN1CCN(C(C#N)c2ccccc2)CC1 (stereo unspecified),125.8%
14,Cc1ccc(CN(C(=O)NCc2nnc3n2CCCCC3)C2CC2)o1,2.122%
15,CCCS(=O)(=O)NCc1cccnc1OCc1ccccc1,9.301%
16,O=C(N[C@@H]1CCN(c2ncc(Cl)cc2Cl)C[C@H]1O)c1cnccn1,-4.452%
17,Cc1nc(C)c(CC(=O)NCc2cccnc2OC2CCCC2)c(=O)[nH]1,2.143%
18,CCOC(=O)[C@H]1[C@@H](O)C(=O)N(C)C12CCN(C(=O)C(CC)CC)CC2,87.69%
19,COCC(=O)N1CCN(C(=O)CCc2ccsc2)CC1,-13.91%
20,COc1cccc(CN(C)C(=O)CCC(=O)c2ccc(Cl)cc2)c1OC,-4.229%
21,Cc1nsc(N2CCc3sccc3C2)n1,15.05%
22,COc1ccc(S(=O)(=O)N2CCC(O)(CN(C)C)C2)cc1 (stereo unspecified),122.7%
23,Cc1ccc(CN2CC[C@H]3O[C@@H](C(=O)N4CCCO4)CC[C@H]32)s1.O=C(O)C(F)(F)F,-7.276%
24,O=C(O)[C@]12CCCN(Cc3ccncc3)[C@@H]1CCN(c1cnccn1)C2,15.13%

row,SMILES,Percent Effect
1,COCCO[C@H]1CCN(c2cc(OC)ncn2)[C@H]1Cc1ccncc1,-8.224%
2,Cc1nn(CC(=O)N2CCN(c3ncccn3)CC2)c(C)c1Cl,17.26%
3,COCCN1C(=O)CC[C@@H]2[C@@H]1CCN2S(=O)(=O)C1CC1,90.99%
4,O=C1CC(c2cccnc2)c2c(c(C(=O)O)cn2-c2ccccc2)N1 (stereo unspecified),6.777%
5,c1cnc2c(CN3CCCCC3c3ccncn3)cnn2c1 (stereo unspecified),72.9%
6,O=C(NCCSC1CCCC1)c1c(F)cccc1F,10.15%
7,O=C(CCNC(=O)c1ccc(Cl)cc1)NCc1nc(C2CC2)no1,-6.02%
8,CCN(Cc1cccc2c1OCO2)CC1CCCO1 (stereo unspecified),-5.577%
9,O=C(O)C(F)(F)F.O=C(O)C(F)(F)F.O=C(c1c[nH]cn1)N1CCC(F)(F)C2(CCN(c3ccccn3)C2)C1 (stereo unspecified),6.098%
10,O=C(Cc1ccsc1)N1CCCC(c2cc(C(F)F)n3ncnc3n2)C1 (stereo unspecified),112.3%
11,CC(C)c1cc(C2CCN(Cc3cc(F)cc(F)c3)CC2)[nH]n1,18.27%
12,CC(C)C1CCCN1C(=O)c1ccc(-n2ncc(C#N)c2N)cc1 (stereo unspecified),-2.457%
13,CCS(=O)(=O)N1C[C@H]2CN(CC3CC3)C(=O)[C@H]2C1,114.7%
14,Cn1ncc(C(=O)OCC2CC(=O)N(c3ccccc3)C2)c1C(F)F (stereo unspecified),-5.382%
15,CCn1ncc2c1C(COCC1CC1)CN(C(=O)c1cccs1)C2 (stereo unspecified),2.096%
16,COCCN1CCCc2sc(C(=O)N3CCCN(C)CC3)nc21.O=C(O)C(F)(F)F,-1.049%
17,COc1ccc2c(c1)CCCN(C(C)C(=O)N1CCCC1)C2 (stereo unspecified),19.28%
18,CNc1cccc(C2CCCN(C(=O)c3cscn3)C2)n1 (stereo unspecified),98.56%
19,CC(=O)N1CCCc2sc(C(=O)NC3CC3)nc21,2.286%
20,O=C([C@@H]1CCO[C@@H]2CCN(CC3CC3)C[C@H]21)N1CCCC1,-26.98%
21,Cc1nc[nH]c1-c1nccn1CCCN(C)C,-1.575%
22,CC(NC(=O)N(C)Cc1ccncc1)c1nncn1C (stereo unspecified),2.48%
23,Cn1cc(C(=O)N2CC[C@H](N3CCOCC3)[C@H](CCCO)C2)cn1,-10.44%
24,CCN(C(=O)c1cc2c([nH]c1=O)CCCC2=O)C1CCCCC1,14.13%

row,SMILES,Percent Effect
1,O=S1(=O)COCCN1Cc1ccc(F)cc1Cl,116.6%
2,CCN(CCc1nc2cc(C)ccc2[nH]1)C(=O)[C@@H](N)COC,2.321%
3,CC(C)CC(=O)N1CCC(Nc2nc(O)cc(-c3ccsc3)n2)CC1,93.38%
4,COc1ccc(S(=O)(=O)NCCC(O)c2ccoc2)c(C)c1 (stereo unspecified),14.16%
5,CC(=O)N1CCC2(CC1)[C@@H]1CN(C(=O)N(C)C)C[C@@H]1C(=O)N2C,-8.179%
6,O=C(C1CCC1)N1CCC2(COCc3cnc(N4CCOCC4)nc32)C1 (stereo unspecified),-15.94%
7,CNS(=O)(=O)c1ccc(C(=O)N2CCCC2c2ccncc2)o1 (stereo unspecified),101.5%
8,CN(C)CC1(O)CCN(C(=O)Cc2ccc(Cl)c(Cl)c2)C1 (stereo unspecified),-5.552%
9,COCC1CCN(CCCc2cccc(OC)c2)CC1,-10.46%
10,Cc1nn(C)c(N(C)C)c1CNC1CCOc2c(F)cccc21 (stereo unspecified),-12.9%
11,COC[C@@H]1CCC[C@@]12CN(C(=O)C1CCOCC1)CCO2,108.7%
12,c1ccc2nc(N3CCCC3c3nnc4n3CCCCC4)cnc2c1 (stereo unspecified),231.1%
13,CC(C)N1CCC2(CCCN(C(=O)c3cncn3C)C2)CC1.O=C(O)C(F)(F)F,0.429%
14,Cc1nn(C(C)C)c(C)c1NC(=O)c1ccc(F)cc1,-6.824%
15,COc1cc(C(C)=O)ccc1SCC(=O)Nc1cccc(C)n1,6.413%
16,COCC1c2nnn(C)c2CCN1C(=O)c1ccc(OC)c(F)c1 (stereo unspecified),111.1%
17,COCCNc1nnc(-c2ccccn2)s1,158.8%
18,CCc1n[nH]c(C2CN(C(=O)CCn3ccccc3=O)CCO2)n1 (stereo unspecified),105.3%
19,Cc1ccc(Oc2ncccc2CNC(=O)NC2CCCCC2)cn1,-14.6%
20,COC(=O)CCC(=O)N1CCc2nc(C(=O)N3CCOCC3)sc2CC1,-7.844%
21,COc1cc(-c2nc3c([nH]2)CCCNC3=O)ccc1OC(C)C,84.8%
22,CCCS(=O)(=O)NC(=O)c1ccc(Br)o1,-3.964%
23,O=S1(=O)[C@@H](c2ccccc2)[C@H](CO)CN1C1CC1,108.4%
24,O=C(NS(=O)(=O)c1cnn(-c2ccccc2F)c1)c1ccco1,-14.51%

row,SMILES,Percent Effect
1,Cc1cc(CNC(=O)c2cnoc2C)c(C)o1,146.4%
2,CCc1cnc(CN(C(C)=O)C2CCN(CCc3ccncc3)C2)o1 (stereo unspecified),111.3%
3,COC1CCN(C(=O)Cn2ccc3ccccc32)CC1,0.3613%
4,O=C(C1CCN(c2ccnc3ccc(Br)cc23)CC1)N1CCOCC1,20.8%
5,COc1ccccc1C1CNCCN1C(=O)c1ccc(F)cc1 (stereo unspecified),170.1%
6,CCOCC1CN(C(=O)c2ccncc2)Cc2nn(C)cc21.O=C(O)C(F)(F)F (stereo unspecified),-7.804%
7,CC1(CNS(=O)(=O)c2cccc(C(=O)N3CCSCC3)c2)COC1,5.198%
8,Cc1cccc(C)c1Oc1ncccc1CNC(=O)C1(C)CCCNC1 (stereo unspecified),9.373%
9,CCN(CC1CCCO1)C(=O)Nc1cc(C(=O)OC)ccc1F (stereo unspecified),-7.432%
10,Cc1ccc(CNC(=O)c2ccc(CNS(C)(=O)=O)o2)cc1F,2.956%
11,CCS(=O)(=O)CC(=O)N1CCCC1c1noc(C2CC2)n1 (stereo unspecified),-5.674%
12,c1ccc(CN2CCC3(CC2)Nc2ccccc2CO3)cc1,107.9%
13,O=C1NCC2(CCCN(C(=O)c3ccc4c(c3)CCO4)C2)O1 (stereo unspecified),16.66%
14,Cc1nsc(C(=O)N2CCc3ccccc3C2)n1,14.75%
15,Cc1ccc2oc(=O)n(CC(=O)N3CCC4(CC3)CN(C)C(=O)O4)c2c1,-3.778%
16,CN(C)S(=O)(=O)N1CC[C@]2(C[C@H](Oc3cccnc3)CO2)C1.O=C(O)C(F)(F)F,-11.38%
17,CCOc1ncccc1CNC(=O)N1CCC(n2cncn2)CC1,108.5%
18,CCCc1cc(=O)[nH]c2nnc(SCC(N)=O)n12,23.5%
19,Cn1cc(C(=O)Nc2cccc(-c3ccc4c(c3)CCO4)n2)ccc1=O,14%
20,CCc1nc(CN(C(C)=O)C2CCN(Cc3cnc(C)cn3)C2)no1 (stereo unspecified),-6.946%
21,CC(C(=O)N(Cc1ccc(C#N)cc1)CC(F)(F)F)S(C)(=O)=O (stereo unspecified),-0.5778%
22,O=S(=O)(CCNCc1ccc(Cl)cc1)N1CCOCC1,-1.046%
23,CCOC1CCN(C(=O)c2ccc(-n3ncc(C#N)c3N)cc2)CC1,-10.17%
24,Cc1nn(C)c(C)c1C1CCCN1C(=O)c1ccc2c(c1)OCCO2 (stereo unspecified),107.2%
